Molecules are shown by their SMILES. Inconclusive results are not listed. The source made the active and inactive calls. Unless noted, calls come from the whole dose curve; as a rule, active = well fitted curve in the direction sought with a large enough effect; inconclusive = small, poorly fitted or top-dose-only effect, or another doubt; inactive = no such curve, though single readings can be large; an effect the other way counts as inactive or inconclusive. Bridge positions count the residues as written; N and C are the ends. Square brackets hold non-standard residues; d marks the D form. Peptide text beside a SMILES is read from it. hArg = N=C(N)NCCCC[C@H](N)C(=O)O; Mpa = O=C(O)CCS

This note sets out measurements from PubChem BioAssay (NCATS).

For assay [1], the target named is Chromobox protein homolog 1 (Homo sapiens) (UniProt P83916). The assay is described as follows: qHTS Validation Assay for Inhibitors of HP1-beta Chromodomain Interactions with Methylated Histone Tails (AID 488953). Note: nearly all actives have a fitted effect of over 50% in size. Note: potency is the fitted concentration of half-maximal effect. In a few lines: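 AlphaScreen proximity signal from streptavidin donor and nickel chelate acceptor beads (final 10 ug/mL) after 30 min dark incubation. Compounds had 30 min at room temperature with preformed complex of 50 nM HP1-beta and 50 nM b-H3(1-18)K9me3 in PBS pH 7.4 with 0.01% Tween-20.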

Assay [2] addresses Methanococcus maripaludis chaperonin (MmCpn) (UniProt Q6LX38). The experiment in a line: High-Throughput Screening for Modulators of Cytosolic Chaperonin Activity: MmCpn Primary Screen (AID 488978).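 Note: 50 nM MmCpn enzyme hydrolysing 30 µM ATP at 37 °C; 0% is about no effect.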 In short, it runs like this: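 MmCpn at 50 nM final was preincubated 5 min at RT with compound. ATP was then added at 30 uM final for 10 min at 37 C. ADP formed was detected by Transcreener HTRF (665/590 nm).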

Assay [3] addresses Transient receptor potential cation channel subfamily V member 1 (Homo sapiens) (UniProt Q8NER1). The experiment in a line: HTS Assay for Compounds that Act as Enhancers of the Vanilloid Receptor 1 (AID 488979). Note: 0% is about no effect. In short, it runs like this:
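TRPV1 cells loaded with Fluo-8 calcium dye; compound added and Ca2+ signal (ex 480/em 520 nm) followed 3 min, then capsaicin at EC20 added and read 2 more min to detect enhancement.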

Assay [4] deals with Thyrotropin receptor (Homo sapiens) (UniProt P16473). The assay is described as follows: qHTS Assay for Antagonists of the Thyroid Stimulating Hormone Receptor (AID 488980). Note: series mostly up to about 58 µM; 0% is about no effect. In short, it runs like this: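 TSHR-transfected HEK293 cells (2000/well) in HEPES-buffered HBSS with 70 uM RO 20-1724 were stimulated with 4 nM TSH (EC80, final) in the presence of compound. cAMP was measured by HTRF competition after lysis and 30 min at RT.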
Background: Quantitative high-throughput screening tests each substance at several concentrations.

Assay [5] concerns the target D(1A) dopamine receptor (Homo sapiens) (UniProt P21728). The experiment in a line: HTS Assay for Allosteric Agonists of the Human D1 Dopamine Receptor: Primary Screen for Agonists (AID 488981). Note: 0% is about no effect. In short, it runs like this: (§1)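 Tetracycline-induced HEK293 Trex D1 cells with forced coupling to calcium, loaded with no-wash calcium dye; kinetic fluorescence read 180 s after compound addition for agonism, then a further 180 s after an EC20 dopamine challenge for potentiation.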

The target is the same in assay [6]. The experiment in a line: HTS Assay for Allosteric Agonists of the Human D1 Dopamine Receptor: Primary Screen for Potentiators (AID 488982). Note: potency is the fitted concentration of half-maximal effect. In short, it runs like this: as §1
Assay [7] shares this target. The experiment in a line: HTS Assay for Allosteric Agonists of the Human D1 Dopamine Receptor: Primary Screen for Antagonists (AID 488983).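 Note: calcium flux response to an EC80 dopamine challenge measured with no-wash dye; % is set by controls: 0 for no effect and ±100 for the full control effect; nearly all actives have a fitted effect of over 65% in size.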 In short, it runs like this:
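Calcium-flux read-out in inducible HEK293 T-REx cells expressing D1, dye-loaded 30–90 min at room temperature. Kinetic reads: 180 s after compound (agonist phase), then 180 s after an EC80 dopamine challenge.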

Assay [8] addresses ATP-dependent 6-phosphofructokinase (Trypanosoma brucei brucei) (UniProt O15648). The assay is described as follows: qHTS Assay to Find Inhibitors of T. brucei phosphofructokinase: hit validation (AID 492961).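 Note: luminescence reports ADP formed as PFK phosphorylates fructose-6-phosphate with ATP; series mostly up to about 51 µM; % is set by controls: 0 for no effect and ±100 for the full control effect.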 In short, it runs like this: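 Inhibition of parasite PFK is measured as reduced ADP formation, quantified via luciferase after ATP depletion. Assay used 0.1 mM ATP, 0.5 mM F6P, 1.25 nM enzyme, 45 min incubation.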

Assay [9] in a line: Validation screen for small molecules that induce genotoxicity in human embryonic kidney (HEK293T) cells expressing luciferase-tagged ELG1 (AID 493106). Note: 0% is about no effect. In a few lines: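 ELG1-luciferase reporter readout (ONE-Glo, 30 min, room temperature) after 16 hr compound treatment at 37 °C of HEK293T cells at 2,000 per well. Rising luminescence flags genotoxic stress.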
Assay [10] deals with ATPase family AAA domain-containing protein 5 (Homo sapiens) (UniProt Q96QE3). The experiment in a line: Validation screen for small molecules that inhibit ELG1-dependent DNA repair in human embryonic kidney (HEK293T) cells expressing luciferase-tagged ELG1 (AID 493107). Note: nearly all actives have a fitted effect of over 70% in size. Note: potency is the fitted concentration of half-maximal effect. In short, it runs like this:
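Luciferase read-out, ONE-Glo, 30 min at room temperature, follows 16 h co-exposure at 37 C of compound and the DNA-damaging agent 5-fluorouridine. Cells: HEK293T with ELG1-luciferase fusion, 2,000 per well, DMSO as vehicle.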

Assay [11] addresses Thyrotropin-releasing hormone receptor (Homo sapiens) (UniProt P34981). The assay is described as follows: qHTS for Small Molecule Agonists and Allosteric Enhancers of Human TRH Receptor: Validation Screen for Agonists (AID 493127;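 active = calcium activation more than 3 SD above the typical response in the agonist read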;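 note: intracellular calcium rise by fluo-8 fluorescence before TRH EC20 addition; 0% is about no effect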). Particulars: TRH receptor agonist cell assay; at 2 µM; stronger effect = higher value. In short, it runs like this:
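Compound-evoked intracellular calcium release in fluo-8-loaded TRHR cells, read kinetically on FDSS (Ex 480/Em 530, 1 s/cycle) after 23 nL pintool transfer. Agonist phase preceded 10 nM TRH EC20 addition.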

A short description of assay [12]: qHTS for Inhibitors of Cell Surface uPA Generation: Validation Assay (AID 493164).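 Note: RAW 264.7 macrophage cells exposed to compound for 18 h; 0% is about no effect.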 In a few lines: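 ATP-Lite luminescence read-out: ATP remains high when uPA activity-dependent LF translocation into the cytoplasm is blocked. RAW 264.7 cells, 18 h compound exposure at 37 C; 7-point titration, 2.45 nM to 38.3 uM final.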
Assay [13] deals with Galactokinase (Homo sapiens) (UniProt P51570). The assay is described as follows: qHTS Validation Assay for Inhibitors of Human Galactokinase (GALK) (AID 493189). Note: 0% is about no effect. In a few lines: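 GALK (5 nM) with 35 uM ATP and 100 uM galactose in HEPES pH 8.0 with MgCl2, NaCl, DTT and BSA. Reaction ran 1 h at room temperature. Residual ATP read by Kinase-Glo Plus luminescence.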
Assay [14] can be described thus: Validation screen for small molecules that induce DNA re-replication in SW480 colon adenocarcinoma cells (AID 504364). Note: 0% is about no effect. In short, it runs like this: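 Image-based DNA content read-out: Hoechst stain 40 min, total nuclear fluorescence intensity (ex 405 nm, em 500-530 nm) after 48 h compound exposure of 250 SW480 cells/well at 37 C, 5% CO2, versus DMSO vehicle.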
Assay [15] deals with Peptidyl-prolyl cis-trans isomerase NIMA-interacting 1 (Homo sapiens) (UniProt Q13526). The experiment in a line: qHTS Validation Assay to Find Inhibitors of Pin1 (AID 504536; active = well fitted inhibition curve with a large enough effect in the polarisation, with a control signal flat, not every such curve was filed as active; the % refers to the polarisation;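 note: 0% = full Pin1 enzyme wells and -100% = no-enzyme wells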). In a few lines: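 Fluorescence polarization competition: compounds (titration) displace HiFluor-488-labeled Pin1-1b peptide from Pin1 (0.3 uM final) in pH 7.5 HEPES buffer with DTT, 10 min at room temperature; %Activity normalized to no-enzyme wells, curves fitted.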

The target of assay [16] is Phosphoglycerate kinase, glycosomal (Trypanosoma brucei brucei) (UniProt P07378). The experiment in a line: qHTS Validation Assay to Find Inhibitors of Phosphoglycerate Kinase (AID 504547).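 Note: control wells lack PGK and mark full inhibition.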 In short, it runs like this: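 Compounds are pinned into the substrate/PGK mixture, and GAPDH (100nM final) is added to start the reaction by producing 1,3-BPG. After 60 minutes at room temperature, Kinase-Glo Plus is added and luminescence is measured 10 minutes later.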

The target of assay [17] is phosphoglycerate mutase (Leishmania major) (UniProt Q4Q090). The assay is described as follows: qHTS Validation Assay to Find Inhibitors of Phosphoglycerate Mutase (AID 504548).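 Note: end-point luminescence from Kinase-GloPlus after the PGAM reaction; series mostly up to about 58 µM; % is set by controls: 0 for no effect and ±100 for the full control effect.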 In a few lines: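 L. major PGAM (1.25nM final) was added to substrate buffer and pinned compound, incubated 45 minutes at room temperature, then Kinase-GloPlus added; luminescence read after 10 minutes. Buffer: 100 mM TEA pH 7.6, 5 mM MgCl2, 0.01% Tween-20.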

Assay [18] can be described thus: Inducers of the Endoplasmic Reticulum Stress Response (ERSR) in human glioma: Validation (AID 504836). Note: 0% is about no effect. In short, it runs like this:
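Stably transfected U87-MG glioma cells carrying a GRP78-based luciferase sensor; 16 h compound incubation. Luminescence end-point read 10 min after Bright-Glo addition at room temperature.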

Assay [19] deals with Ubiquitin carboxyl-terminal hydrolase 1 (Homo sapiens) (UniProt O94782). The experiment in a line: Inhibitors of USP1/UAF1: Pilot qHTS (AID 504865).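 Note: rhodamine fluorescence freed from ubiquitin-rhodamine substrate followed over time; top concentration of the series differs between compounds; % is set by controls: 0 for no effect and ±100 for the full control effect; nearly all actives have a fitted effect of over 35% in size.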 In short, it runs like this:
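USP1/UAF1 complex at 1 nM preincubated 15 min at room temperature with compound, then Ub-Rho substrate added at 150 nM final. Fluorescence (480/540 nm) read kinetically in 50 mM HEPES pH 7.8, 0.5 mM EDTA, 1 mM TCEP, 0.1 mg/ml BSA, 0.01% Tween-20.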

Assay [20] is described as follows: Nrf2 qHTS screen for inhibitors: Validation (AID 493153; active = well fitted inhibition curve with a large enough effect in the main read-out, with a control signal flat, not every such curve was filed as active). Particulars: viability change: measured here: cytotoxicity max response. In short, it runs like this:
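Concentration-response on A549 ARE_Fluc reporter cells exposed 18-24 h at 37 C, 5% CO2. Cytotoxicity read first by CellTiter-Fluor fluorescence (Ex 405/Em 525), then Nrf2 inhibition by BugLite luminescence after 15 min.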

Sequence of Transient receptor potential cation channel subfamily V member 1 (Homo sapiens) (Q8NER1 whole entry, looked up): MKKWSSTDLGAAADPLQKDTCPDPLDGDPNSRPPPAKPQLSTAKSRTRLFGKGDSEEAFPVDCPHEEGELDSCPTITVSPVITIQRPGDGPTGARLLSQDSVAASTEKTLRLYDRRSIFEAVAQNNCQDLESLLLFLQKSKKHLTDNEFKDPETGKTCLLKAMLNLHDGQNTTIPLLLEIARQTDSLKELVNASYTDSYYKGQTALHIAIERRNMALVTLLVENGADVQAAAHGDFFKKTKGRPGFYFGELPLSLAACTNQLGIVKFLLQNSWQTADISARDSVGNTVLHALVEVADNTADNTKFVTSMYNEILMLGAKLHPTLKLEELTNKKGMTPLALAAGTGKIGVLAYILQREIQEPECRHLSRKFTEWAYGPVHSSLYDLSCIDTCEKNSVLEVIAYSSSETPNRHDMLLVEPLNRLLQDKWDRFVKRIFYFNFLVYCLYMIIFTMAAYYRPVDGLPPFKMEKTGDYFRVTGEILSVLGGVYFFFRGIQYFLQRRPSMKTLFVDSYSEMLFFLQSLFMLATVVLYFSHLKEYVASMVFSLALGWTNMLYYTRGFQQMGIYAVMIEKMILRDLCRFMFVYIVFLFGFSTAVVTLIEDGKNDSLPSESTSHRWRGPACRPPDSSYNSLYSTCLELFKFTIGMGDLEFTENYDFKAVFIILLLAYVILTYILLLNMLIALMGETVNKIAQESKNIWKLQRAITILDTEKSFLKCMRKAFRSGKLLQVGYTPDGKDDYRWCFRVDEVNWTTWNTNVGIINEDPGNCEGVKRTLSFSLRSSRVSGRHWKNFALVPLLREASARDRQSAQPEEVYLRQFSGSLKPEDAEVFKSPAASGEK
Sequence of ATP-dependent 6-phosphofructokinase (Trypanosoma brucei brucei) (O15648 whole entry, looked up): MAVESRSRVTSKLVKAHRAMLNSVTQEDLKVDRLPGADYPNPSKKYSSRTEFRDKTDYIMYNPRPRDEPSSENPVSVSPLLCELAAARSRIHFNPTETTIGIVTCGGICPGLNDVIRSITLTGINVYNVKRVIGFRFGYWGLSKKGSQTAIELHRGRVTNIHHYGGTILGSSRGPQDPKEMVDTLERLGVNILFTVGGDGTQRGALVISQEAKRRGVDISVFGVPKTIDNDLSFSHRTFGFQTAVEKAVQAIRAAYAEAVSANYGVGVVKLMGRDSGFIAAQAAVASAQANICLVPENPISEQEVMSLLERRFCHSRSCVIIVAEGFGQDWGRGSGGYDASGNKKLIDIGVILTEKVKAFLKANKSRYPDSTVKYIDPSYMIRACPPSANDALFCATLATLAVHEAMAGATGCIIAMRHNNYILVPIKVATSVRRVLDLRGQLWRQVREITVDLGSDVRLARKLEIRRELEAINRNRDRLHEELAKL
Sequence of Thyrotropin receptor (Homo sapiens) (P16473 whole entry, looked up): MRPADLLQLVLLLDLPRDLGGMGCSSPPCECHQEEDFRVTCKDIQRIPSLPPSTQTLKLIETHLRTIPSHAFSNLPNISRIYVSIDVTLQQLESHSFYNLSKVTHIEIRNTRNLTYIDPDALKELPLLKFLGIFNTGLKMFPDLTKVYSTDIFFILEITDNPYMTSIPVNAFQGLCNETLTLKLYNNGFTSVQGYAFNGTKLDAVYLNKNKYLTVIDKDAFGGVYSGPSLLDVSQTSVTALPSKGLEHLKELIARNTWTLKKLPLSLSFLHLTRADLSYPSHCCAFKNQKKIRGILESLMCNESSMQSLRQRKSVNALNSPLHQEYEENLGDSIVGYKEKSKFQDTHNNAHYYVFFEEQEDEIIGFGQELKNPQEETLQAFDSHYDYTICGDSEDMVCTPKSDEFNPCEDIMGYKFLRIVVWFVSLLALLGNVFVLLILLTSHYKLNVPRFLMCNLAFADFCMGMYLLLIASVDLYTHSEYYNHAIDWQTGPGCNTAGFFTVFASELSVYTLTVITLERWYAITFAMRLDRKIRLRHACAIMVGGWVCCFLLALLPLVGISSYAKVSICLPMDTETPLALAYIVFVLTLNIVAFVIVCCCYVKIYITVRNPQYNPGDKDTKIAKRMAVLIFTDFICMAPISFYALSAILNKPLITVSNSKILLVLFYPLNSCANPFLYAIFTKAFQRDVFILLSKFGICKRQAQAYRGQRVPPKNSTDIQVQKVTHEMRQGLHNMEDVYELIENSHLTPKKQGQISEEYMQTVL
Sequence of Chromobox protein homolog 1 (Homo sapiens) (P83916 whole entry, looked up): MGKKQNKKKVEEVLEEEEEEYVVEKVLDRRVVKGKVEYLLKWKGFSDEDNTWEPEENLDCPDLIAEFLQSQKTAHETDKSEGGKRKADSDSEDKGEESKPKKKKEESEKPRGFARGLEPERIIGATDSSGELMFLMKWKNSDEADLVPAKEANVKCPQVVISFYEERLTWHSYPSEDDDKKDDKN
Sequence of Galactokinase (Homo sapiens) (P51570 whole entry, looked up): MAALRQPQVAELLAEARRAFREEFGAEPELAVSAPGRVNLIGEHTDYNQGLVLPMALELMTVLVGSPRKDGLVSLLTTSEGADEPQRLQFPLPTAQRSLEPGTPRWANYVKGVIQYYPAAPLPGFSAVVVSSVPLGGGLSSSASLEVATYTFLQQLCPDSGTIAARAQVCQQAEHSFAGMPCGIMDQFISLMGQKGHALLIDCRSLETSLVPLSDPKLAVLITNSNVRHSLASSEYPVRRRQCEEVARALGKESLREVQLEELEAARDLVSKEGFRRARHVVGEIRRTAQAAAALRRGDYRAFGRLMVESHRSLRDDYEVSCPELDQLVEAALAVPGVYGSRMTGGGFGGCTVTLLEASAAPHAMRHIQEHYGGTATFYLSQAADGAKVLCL
Sequence of Ubiquitin carboxyl-terminal hydrolase 1 (Homo sapiens) (O94782 whole entry, looked up): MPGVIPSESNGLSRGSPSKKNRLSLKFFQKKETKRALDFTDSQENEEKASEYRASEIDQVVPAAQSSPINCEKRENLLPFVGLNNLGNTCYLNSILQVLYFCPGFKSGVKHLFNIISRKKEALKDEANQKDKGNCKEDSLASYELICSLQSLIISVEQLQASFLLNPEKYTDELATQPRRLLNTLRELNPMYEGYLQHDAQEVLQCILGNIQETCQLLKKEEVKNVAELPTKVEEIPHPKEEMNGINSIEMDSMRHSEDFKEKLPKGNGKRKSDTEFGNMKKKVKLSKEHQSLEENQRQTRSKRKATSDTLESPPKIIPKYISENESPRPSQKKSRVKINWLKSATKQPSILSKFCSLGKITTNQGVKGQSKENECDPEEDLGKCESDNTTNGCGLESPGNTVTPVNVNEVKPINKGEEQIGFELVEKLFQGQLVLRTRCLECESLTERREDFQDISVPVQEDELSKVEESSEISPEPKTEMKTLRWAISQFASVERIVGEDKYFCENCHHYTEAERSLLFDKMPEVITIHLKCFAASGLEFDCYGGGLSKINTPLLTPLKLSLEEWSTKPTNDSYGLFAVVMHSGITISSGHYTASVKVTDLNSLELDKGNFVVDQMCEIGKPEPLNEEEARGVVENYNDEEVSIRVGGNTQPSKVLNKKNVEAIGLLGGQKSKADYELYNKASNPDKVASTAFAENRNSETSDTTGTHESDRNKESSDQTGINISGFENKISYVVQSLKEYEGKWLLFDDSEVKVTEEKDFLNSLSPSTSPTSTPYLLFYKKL
Sequence of Thyrotropin-releasing hormone receptor (Homo sapiens) (P34981 whole entry, looked up): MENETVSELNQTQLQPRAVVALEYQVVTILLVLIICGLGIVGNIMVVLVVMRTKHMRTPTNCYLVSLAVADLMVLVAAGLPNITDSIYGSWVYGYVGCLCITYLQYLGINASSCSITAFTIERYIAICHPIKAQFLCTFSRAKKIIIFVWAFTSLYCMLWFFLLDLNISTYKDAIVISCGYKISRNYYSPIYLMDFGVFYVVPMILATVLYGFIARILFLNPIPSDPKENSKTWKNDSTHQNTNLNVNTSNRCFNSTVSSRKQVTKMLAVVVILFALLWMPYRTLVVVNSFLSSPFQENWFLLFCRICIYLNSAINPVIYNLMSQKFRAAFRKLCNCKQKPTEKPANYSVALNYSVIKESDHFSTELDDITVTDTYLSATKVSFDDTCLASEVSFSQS
Sequence of D(1A) dopamine receptor (Homo sapiens) (P21728 whole entry, looked up): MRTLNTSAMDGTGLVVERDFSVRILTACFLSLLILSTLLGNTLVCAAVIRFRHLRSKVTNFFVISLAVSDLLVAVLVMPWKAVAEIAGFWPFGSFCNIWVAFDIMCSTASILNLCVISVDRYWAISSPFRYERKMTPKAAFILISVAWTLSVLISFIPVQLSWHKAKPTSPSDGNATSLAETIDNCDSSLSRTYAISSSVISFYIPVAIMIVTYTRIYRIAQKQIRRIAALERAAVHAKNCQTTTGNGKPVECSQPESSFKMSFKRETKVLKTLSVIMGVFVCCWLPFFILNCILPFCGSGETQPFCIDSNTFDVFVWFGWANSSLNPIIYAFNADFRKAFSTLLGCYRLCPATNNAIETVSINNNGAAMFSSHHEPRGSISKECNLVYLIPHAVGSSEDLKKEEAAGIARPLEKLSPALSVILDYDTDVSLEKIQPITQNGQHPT
Sequence of Phosphoglycerate kinase, glycosomal (Trypanosoma brucei brucei) (P07378 whole entry, looked up): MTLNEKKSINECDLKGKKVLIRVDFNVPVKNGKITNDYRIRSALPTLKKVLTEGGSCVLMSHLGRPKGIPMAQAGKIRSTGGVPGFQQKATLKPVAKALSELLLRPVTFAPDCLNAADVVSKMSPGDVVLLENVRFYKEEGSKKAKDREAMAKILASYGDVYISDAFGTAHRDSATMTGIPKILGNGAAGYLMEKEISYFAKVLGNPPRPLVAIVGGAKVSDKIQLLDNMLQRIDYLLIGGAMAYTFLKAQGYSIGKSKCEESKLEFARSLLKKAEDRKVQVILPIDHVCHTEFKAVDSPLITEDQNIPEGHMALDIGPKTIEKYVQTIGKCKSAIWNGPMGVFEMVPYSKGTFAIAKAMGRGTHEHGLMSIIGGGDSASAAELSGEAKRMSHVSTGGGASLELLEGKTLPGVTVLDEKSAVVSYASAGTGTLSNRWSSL
Sequence of Peptidyl-prolyl cis-trans isomerase NIMA-interacting 1 (Homo sapiens) (Q13526 whole entry, looked up): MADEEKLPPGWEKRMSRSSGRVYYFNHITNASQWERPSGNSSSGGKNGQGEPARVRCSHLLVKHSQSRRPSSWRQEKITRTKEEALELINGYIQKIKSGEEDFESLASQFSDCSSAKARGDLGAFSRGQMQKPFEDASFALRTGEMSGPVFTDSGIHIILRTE

Regarding `O=C(O)c1nn(Cc2ccc(Cl)cc2Cl)c2ccccc12`, the Potency entry in assay [1], in assay [6], in [7], in [8], in assay [10] and in assay [19] was “inactive” in each case. For the same compound, the outcome in assay [2], in assay [3], in assay [4], in [5], in [9] and in assay [12] was inactive. For the same compound, the compound was called inactive in assay [13], in assay [14], in assay [15], in assay [16], in assay [17] and in assay [18]. Further, in [11], the activation is 0.438% (inactive).
With `C[C@]12C=CC(=O)C=C1CC[C@@H]1[C@@H]2CC[C@@]2(C)[C@H]1CC[C@]2(C)O`, the Potency result in [8] and in [19] was “inactive” in each case.
Consider `Cc1ncc2n1-c1ccc(Cl)cc1C(c1ccccc1F)=NC2`, for which the Potency entry in assay [8] and in [19] was “inactive” throughout.
Take `COc1ccc(C(=O)N2CCCC2=O)cc1`: the Potency entry in assay [1], in assay [6], in assay [7], in assay [10] and in assay [19] was “inactive” each time. The outcome in [2], in assay [3], in assay [4], in assay [5], in assay [9] and in assay [20] was inactive. For the same compound, the compound was classed as inactive in [13], in assay [14], in [15], in assay [16], in assay [17] and in [18]. Also, the activation in [11] was 0.812% (inactive). Moreover, the viability change in assay [20] is -4.73%.
Turning to `NC(=O)[C@@H]1CSSCCC(=O)N[C@@H](CCCCN=C(N)N)C(=O)NCC(=O)N[C@@H](CC(=O)O)C(=O)N[C@@H](Cc2c[nH]c3ccccc23)C(=O)N2CCC[C@H]2C(=O)N1` ([Mpa][hArg]GDWPC-NH2; disulfide 1-7), in assay [8], the Potency entry was “inactive”.
Consider `Oc1ccc2[nH]cc(CCCCN3CC=C(c4ccccc4)CC3)c2c1`, for which, in assay [8], the Potency result was “inactive”.
On to `CCCCCCCCC(=O)NCc1ccc(O)c(OC)c1`, for which the outcome in assay [4], in assay [13] and in [14] was inactive. Also, the Potency result in [19] is “inactive”.
In the case of `COP(=S)(OC)Oc1ccc(Sc2ccc(OP(=S)(OC)OC)cc2)cc1`, the Potency result in [8] is “inactive”.
`O=C(NC(=O)c1c(F)cccc1F)Nc1cc(Cl)c(OC(F)(F)C(F)C(F)(F)F)cc1Cl` (configuration not stated): the Potency result in [8] was “inactive”.
As to `C[C@]12Cc3nonc3C[C@@H]1CC[C@@H]1[C@@H]2CC[C@@]2(C)[C@H]1CC[C@]2(C)O`, the Potency entry in [8] and in assay [19] was “inactive” throughout.
Consider `NC(N)=N/N=C/c1c(Cl)cccc1Cl`, for which, in [6], the Potency result is “inactive”. For the same compound, in [18], the compound was classed as inactive.
With `CCOC(=O)Nc1ccc(NCc2ccc(F)cc2)nc1N`, the Potency in assay [1] is 39.8 µM (active). In addition, in assay [18], the call was inactive.
Turning to `CC[C@]1(O)CC[C@H]2[C@@H]3CCC4=CCCC[C@@H]4[C@H]3CC[C@@]21C`, the Potency result in assay [8] is “inactive”.
Same read-out and setting: under `C#C[C@]1(O)CC[C@H]2[C@@H]3CCC4=CC(=O)CCC4=C3C=C[C@@]21CC` stands “inactive”.
Consider `c1ccc2nc(N3CCNCC3)ccc2c1`, for which the result in assay [3], in assay [13] and in assay [14] was inactive. Further, the activation in [11] was -0.562% (inactive). The Potency entry in [19] is “inactive”.
Consider `COC(=O)C1=C(C)NC(C)=C(C(=O)OC)C1c1ccccc1[N+](=O)[O-]`, for which the Potency in assay [1] was 35.5 µM (active); in assay [6] it was 2.59 µM (active); in assay [10], 18.3 µM (active). Also, the outcome in assay [18] was inactive. Besides, the Potency entry in assay [19] is “inactive”.
In the case of `CC(C)(C)OC(=O)c1ncn2c1[C@@H]1CCCN1C(=O)c1c(Br)cccc1-2`, the Potency entry in assay [8] and in assay [19] was “inactive” each time.
For the compound `CCC(=O)O[C@H]1CC[C@H]2[C@@H]3CCC4=CC(=O)CC[C@]4(C)[C@H]3CC[C@]12C`, in assay [8], the Potency entry is “inactive”.
Consider `CNC(=O)NC(O)C(Cl)(Cl)Cl` (configuration not stated), for which the Potency entry in [8] and in assay [19] was “inactive” throughout.
Take `Oc1c(Br)cc(Br)cc1Br`: the Potency entry in assay [8] and in assay [19] was “inactive” each time.
`CC[C@H]1CN2CCc3cc(OC)c(OC)cc3[C@@H]2C[C@@H]1C[C@H]1NCCc2cc(OC)c(OC)cc21`: the result in [9] was inactive. For the same compound, the Potency in assay [10] is 0.259 µM (active).
